Bioassay records (PubChem)
HCV NS3h FP – hepatitis C NS3 helicase inhibition, primary screen; NS3h Cy5-dT15 DNA binding, fluorescence polarization; inhibition, % at 100 µM; hit rate 1.6% among 16,000;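 active = inhibition above the average over every tested compound plus 3 SD, cut at about 40% in these data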
Cy5 interf NS3h – counter-screen for HCV NS3 helicase inhibitors: fluorescence interference | Cy5-dT15 DNA with NS3h; actives lie on both sides; signal over control mean, under 1 quenches | fluorescence interference ratio at 100 µM | hit rate 6% among 16,000 | AID 720488;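 active = compound fluorescence over control fluorescence at most 0.8, a quencher, or at least a set upper limit, an enhancer; inactive = ratio between 0.8 and the set upper limit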
* = called active by the depositor. Compounds with a hit are over-represented: about 7.6% of the library has one in this group of screens.

SMILES	HCV NS3h FP	Cy5 interf NS3h
COC(=O)C(CC(C(=O)OC)C(=O)OC)C(=O)OC	-1.6	1.02
O=C(O)/C=C\C(=O)Nc1cccc(O)c1	0.3	0.969
Cc1ccc(S(=O)(=O)N=C2C=CC(=O)C(Br)=C2)cc1	27.7	0.945
CCCCNC(=O)/C(=C\c1ccc(-c2cccc([N+](=O)[O-])c2)o1)NC(=O)c1ccccc1	7.2	1.04
COc1cccc(CN2CCN(Cc3ccc(Br)cc3)CC2)c1OC	-10.1	0.924
COc1ccc(CCn2c(O)c(C=C3C=c4ccccc4=NC3=O)sc2=S)cc1OC	13.3	0.96
COc1c(Cl)cc(C(=O)Nc2ccc(I)cc2Cl)cc1Cl	8.1	1.01
Cc1ccc(C2CC(C(F)(F)F)n3nc(C(=O)N4CCN(c5ccc(F)cc5)CC4)cc3N2)cc1 (stereo unspecified)	6.4	0.92
CC(C)CNC(=O)c1ccc2c(c1)C(=O)N(CC(C)C)C2=O	4.8	1.02
COc1cccc(CN2CCN(S(C)(=O)=O)CC2)c1	4.0	0.77*
COc1ccc(CN2CCN(CC3CC4C=CC3C4)CC2)cc1Br (stereo unspecified)	-9.0	0.749*
COc1ccccc1NC(=O)c1c(O)c2ccccc2[nH]c1=O	8.9	1.12
O=C(c1cc2n(n1)C(C(F)(F)F)CC(c1ccc(Cl)cc1)N2)N1CCN(c2ccccc2)CC1 (stereo unspecified)	24.2	0.926
Cc1ccc(C#CC#Cc2ccc(C)nc2)cn1	5.6	0.992
CCOc1ccccc1NC(=O)c1c(NC(=O)Cc2ccc(OC)cc2)sc2c1CCCC2	-0.6	0.997
O=C(Nc1ccc(O)cc1)c1ccc2c(c1)C(=O)N(c1ccc([N+](=O)[O-])cc1)C2=O	0.0	0.65*
Cc1ccc(C(=O)Nc2ccccc2C(=O)NC(Cc2c[nH]c3ccccc23)C(=O)O)cc1 (stereo unspecified)	16.6	0.983
CN(C)c1ccc(/C=N\N2C(=O)C3C(C2=O)C2C=CC3C23CC3)cc1Br (stereo unspecified)	12.4	0.928
Cc1nc2nc(-c3ccccc3)[nH]c2cc1Br	1.6	1.18
NC1=NC(=O)/C(=C\c2ccc(-c3ccc([N+](=O)[O-])cc3)o2)S1	-2.2	1.23*
COc1ccc(-n2c(O)c(C=Nc3ccc(Cl)cc3)c(=O)[nH]c2=O)cc1	6.8	0.782*
COc1ccc(N2C(=O)C(Cl)=C(Nc3cccc(OC)c3)C2=O)cc1	5.5	0.972
CN(Cc1ccccc1)c1nc2ccccn2c(=O)c1C=C1SC(=S)N(CCc2ccccc2)C1=O	14.2	0.851
CC1=C(C(=O)Nc2cccc(Cl)c2)C(c2ccccc2Br)NC(=S)N1 (stereo unspecified)	13.5	0.998
Nc1nonc1-n1nnc(CN2CCOCC2)c1CN1CCOCC1	10.9	1.07
SMILES	HCV NS3h FP	Cy5 interf NS3h
CC(=O)Nc1cc(-c2nc3ccccc3s2)ccc1Cl	7.7	0.737*
Cc1nc2sc3c(c2c(=O)[nH]1)CCC3	2.2	0.633*
CCOC(=O)c1c(N)nc(C)n1-c1ccc(OC)cc1	1.3	1.05
COc1ccc2c(-c3ccccc3)cc(=O)[nH]c2c1	2.0	0.984
COCCCNC(=O)c1ccc(N(C)S(=O)(=O)c2ccccc2)cc1	3.5	1.11
COCCNC(=O)CN(c1ccc(C)cc1)S(=O)(=O)c1ccc(SC)cc1	4.2	0.923
CCCNC(=O)c1c(NC(=O)c2ccccc2F)sc2c1CCC(C)C2 (stereo unspecified)	7.1	0.931
O=C1CC(N2CCN(c3ncccn3)CC2)C(=O)N1c1ccc(Br)cc1 (stereo unspecified)	16.4	0.807
COc1ccc(CN2C(=O)NC(=O)/C(=C\C=C\c3ccco3)C2=O)cc1	18.8	0.898
COc1cc(NC(=O)c2ccccc2)c(Cl)cc1NC(=O)c1ccc(Cl)c(Cl)c1	10.9	1.04
Cc1cc([N+](=O)[O-])ccc1-c1ccc(CO)o1	1.4	0.922
CCOc1ccc(N(CC(=O)Nc2cccc(Cl)c2)S(=O)(=O)c2ccc(SC)cc2)cc1	9.1	1.06
Cc1ccc(NC(=O)c2c(-c3ccccc3Cl)noc2C)c(C)c1	14.1	0.942
COc1ccccc1OCC(=O)Nc1ccc(Nc2ccccc2)cc1	15.9	0.906
COc1ccc(C(=O)Oc2cccc(C(=S)N3CCOCC3)c2)cc1	13.6	0.955
N#CC1=C(N)NC(SCC(=O)c2ccc(Cl)cc2)=C(C#N)C12CCCCC2	12.8	1.05
COc1cc(C(=O)Nc2ccc(NC(C)=O)cc2)c([N+](=O)[O-])cc1OC	9.9	1.01
Cc1ccc(S(=O)(=O)NC(=O)Nc2ccc(C)c(Cl)c2)cc1	-0.3	1.02
CC(NC(=O)/C(=C\c1ccc2c(c1)c1ccccc1n2C)NC(=O)c1ccccc1)c1ccccc1 (stereo unspecified)	7.0	1.04
CCc1cc(=O)oc2cc(C)cc(OCC(=O)c3ccccc3)c12	-3.6	1.32*
COc1cc(/C=C2/SC(=S)N(C)C2=O)cc(Cl)c1OCc1ccccc1Cl	-7.2	0.965
Cc1ccc(C2CC(C(F)(F)F)n3nc(C(=O)Nc4ccc(C(C)O)cc4)cc3N2)cc1 (stereo unspecified)	7.7	0.643*
O=C1N/C(=N\N=C/c2ccccc2)SC1Cc1ccc(Cl)cc1Cl (stereo unspecified)	-1.6	1.06
O=C(CN1C(=O)c2ccccc2C1=O)Nc1ccc(Br)cc1	9.0	1.08
S=C(NCCOCCOCCNC(=S)Nc1ccccc1)Nc1ccccc1	2.8	1.07
SMILES	HCV NS3h FP	Cy5 interf NS3h
CC12c3ccccc3C(C)(c3ccccc31)C1C(=O)N(c3ccc(C(=O)O)cc3)C(=O)C12 (stereo unspecified)	14.1	0.715*
CCOC(=O)c1ccccc1NC(=O)CN(c1ccc(C)cc1)S(C)(=O)=O	42.2*	0.805
COc1ccc(C(=O)Nc2ccc(C)c(Cl)c2)cc1OC	18.6	0.734*
C=CCOc1ccc(/C=C(\C(=O)c2ccc(C)cc2)c2nc3ccccc3o2)cc1	19.7	0.967
COc1ccc(N(CC(=O)Nc2ccc(C)c(C)c2)S(C)(=O)=O)cc1	10.0	1.2*
CCOc1cc(/C=C2/SC(=S)N(C)C2=O)ccc1OCc1ccccc1Cl	11.9	1.2*
CN1CCN(c2ccc(/C=C3\NC(=S)NC3=O)cc2[N+](=O)[O-])CC1	0.6	0.609*
O=C1NC(=S)N(c2ccccc2F)C(=O)/C1=C/c1ccc(OCc2cccc(C(=O)O)c2)cc1	49.7*	1.01
COc1ccccc1C1C(=C(O)c2ccccc2)C(=O)C(=O)N1c1cccc([N+](=O)[O-])c1 (stereo unspecified)	9.9	0.993
CCCNC(=O)c1cc(OC)c(OC)cc1[N+](=O)[O-]	10.5	0.787*
CC(C)C(=O)Nc1ccc2oc(-c3ccc(Cl)cc3)nc2c1	10.5	0.503*
COc1ccccc1N1CCN(C(=O)c2ccc(N(C)C)cc2)CC1	-2.5	0.657*
CCn1c(-c2ccc([N+](=O)[O-])cc2)n[nH]c1=S	-2.8	0.978
N#Cc1ccccc1OCC(=O)N/N=C\C=C\c1ccc([N+](=O)[O-])cc1	25.6	0.575*
COc1cc(/C=C2/C(=O)NN(c3ccc(Cl)cc3)C2=O)cc(Br)c1O	-1.4	0.772*
COCCN1C(=O)/C(=C\c2ccccc2[N+](=O)[O-])C(C(=O)OC)=C1C	7.0	0.855
O=C1/C(=C/c2ccccc2OCc2ccc([N+](=O)[O-])cc2)SC(=S)N1Cc1ccccc1	10.9	1.07
COc1ccccc1N1CCN(C(=O)c2nn3c(c2Cl)NC(c2ccc(Br)cc2)CC3C(F)(F)F)CC1 (stereo unspecified)	14.7	0.961
COc1ccc(CNC(=O)C(=O)Nc2ccccc2C)cc1	4.0	1.05
CCC(C(C)=O)C(=O)Nc1ccccc1 (stereo unspecified)	-1.6	0.965
